Data on five compounds can be found in PubChem BioAssay.

The test system of assay [1] is Human papillomavirus type 1a protein E7 (residues 44-93). Kind of assay: small molecules binding HPV E7 44-93 – biochemical, small-molecule microarray, residues 44-93, 635 nm fluorescence, primary screen (AID 1108).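 Further: E7 fragment applied at 1 µg/mL in TBST for 1 h at 4 C; score combines spot fluorescence with its signal to noise ratio.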 As to conditions: fluorescence 635 nm, higher = more signal.
Assay [2] can be described thus: hepatitis C replication reporter changes, two-sided – Huh7 cells, luciferase reporter, HCV replication inhibitor project, primary screen (AID 1109).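 Further: huh7 hepatoma cells harbouring a luciferase neomycin HCV replicon reporter; luciferase luminescence as measure of HCV replicon replication; test concentration not given here.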 Particulars: Huh7 HCV replicon luciferase reporter, 48 h; higher = more signal.
The target in assay [3] is Left-right determination factor 2 (Homo sapiens) (UniProt O00292). As to the kind of experiment: small molecules binding LEFTY2 protein – biochemical, small-molecule microarray, 635 nm fluorescence scan, primary screen (AID 1110). Particulars: higher = more signal.
Left-right determination factor 2 (Homo sapiens), sequence (O00292 whole entry, looked up): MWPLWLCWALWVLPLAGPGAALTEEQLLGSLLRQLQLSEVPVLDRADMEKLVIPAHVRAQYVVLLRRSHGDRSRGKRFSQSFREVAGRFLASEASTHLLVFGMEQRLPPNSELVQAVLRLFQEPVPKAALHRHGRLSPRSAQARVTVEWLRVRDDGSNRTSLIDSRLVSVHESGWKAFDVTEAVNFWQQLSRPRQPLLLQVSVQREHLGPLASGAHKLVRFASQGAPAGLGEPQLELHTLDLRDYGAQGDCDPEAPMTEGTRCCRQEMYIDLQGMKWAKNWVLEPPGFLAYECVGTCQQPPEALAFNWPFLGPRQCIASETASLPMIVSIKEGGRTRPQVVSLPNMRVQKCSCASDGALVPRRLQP
Assay [4] deals with Calmodulin-1 (Homo sapiens) (UniProt P0DP23). Kind of assay: small molecules binding calmodulin-1 with EGTA – biochemical, small-molecule microarray, Cy5-labelled CALM1, profiling panel (AID 1111).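 Further: labelled calmodulin applied in Tris saline Tween buffer holding calcium plus EGTA and DTT.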 As to conditions: Cy5-CALM1 binding fluorescence, higher = more signal.
The target is the same in assay [5]. Kind of assay: small molecules binding Ca-loaded calmodulin-1 – biochemical, small-molecule microarray, Cy5-labelled CALM1, plus calcium, artefact control for SMM control-protein annotation, profiling panel (AID 1112).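 Further: score merges spot fluorescence with signal to noise from triplicate slides.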 As to conditions: Cy5-CALM1 binding fluorescence, higher = more signal.
A short description of assay [6]: probe aWnt5a binding to arrayed compounds – biochemical, biotinylated probe, 635/667 nm fluorescence, primary screen (AID 1113).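 Further: score merges 667 nm fluorescence intensity with signal-to-noise per printed feature.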 As to conditions: small-molecule microarray, higher = more signal.
Assay [7] is described as follows: probe aShh binding to arrayed compounds – biochemical, biotinylated probe, 635/667 nm fluorescence, primary screen (AID 1114).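 Further: probe is biotin-labelled aShh protein from a stem cell growth factor screen; measures binding of labelled protein to compounds printed on the slide; score merges feature fluorescence at 667 nm with signal-to-noise.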 Particulars: small-molecule microarray, higher = more signal.
The nature of assay [8]: probe aNog binding to arrayed compounds – biochemical, biotinylated probe, 635/667 nm fluorescence, primary screen (AID 1115).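 Further: probe is biotinylated aNog protein used at 0.15 µg/mL for 1 h at 4 C; z-score combines 667 nm fluorescence of each spot with its signal to noise.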 Particulars: small-molecule microarray, higher = more signal.
In assay [9] the target is Torsin-1A-interacting protein 1 (Homo sapiens) (UniProt Q5JTV8). Kind of assay: compound microarray binding of lysate hLAP1 – cell lysate, small-molecule microarray, COS7 lysate, 635/667 nm fluorescence, primary screen (AID 1116). As to conditions: 635 nm fluorescence, higher = more signal.
Torsin-1A-interacting protein 1 (Homo sapiens), sequence (Q5JTV8 whole entry, looked up): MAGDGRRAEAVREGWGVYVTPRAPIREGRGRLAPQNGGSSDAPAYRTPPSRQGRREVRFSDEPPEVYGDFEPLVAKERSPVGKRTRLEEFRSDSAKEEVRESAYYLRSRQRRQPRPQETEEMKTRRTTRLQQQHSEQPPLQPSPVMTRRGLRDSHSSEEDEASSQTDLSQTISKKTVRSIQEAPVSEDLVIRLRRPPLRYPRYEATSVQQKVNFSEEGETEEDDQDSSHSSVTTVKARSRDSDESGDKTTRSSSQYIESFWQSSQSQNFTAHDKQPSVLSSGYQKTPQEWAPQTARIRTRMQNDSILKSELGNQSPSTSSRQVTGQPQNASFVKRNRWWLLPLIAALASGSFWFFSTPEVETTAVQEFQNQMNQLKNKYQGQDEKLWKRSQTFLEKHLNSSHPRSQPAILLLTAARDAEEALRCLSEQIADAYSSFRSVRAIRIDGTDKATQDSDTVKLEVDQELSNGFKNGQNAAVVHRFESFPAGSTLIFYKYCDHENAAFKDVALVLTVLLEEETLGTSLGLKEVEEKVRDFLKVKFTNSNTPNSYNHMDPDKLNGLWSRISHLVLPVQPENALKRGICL
In assay [10] the target is Alpha-bungarotoxin (Bungarus multicinctus) (UniProt P60615). Kind of assay: compounds binding labelled alpha-BTX control protein – biochemical, small-molecule microarray, Alexa647 label, 635/667 nm fluorescence, artefact control for SMM control protein annotation, profiling panel (AID 1117). Particulars: alpha-BTX-A647 binding fluorescence, higher = more signal.
Alpha-bungarotoxin (Bungarus multicinctus), sequence (P60615 whole entry, looked up): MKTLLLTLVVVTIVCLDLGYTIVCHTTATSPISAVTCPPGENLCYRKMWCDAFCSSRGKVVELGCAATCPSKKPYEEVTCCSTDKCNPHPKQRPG
In a further assay the target is Albumin (Bos taurus) (UniProt P02769). Kind of assay: compounds binding labelled BSA control protein – biochemical, small-molecule microarray, Alexa647 label, 635/667 nm fluorescence, artefact control for SMM control protein annotation, profiling panel (AID 1118).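 Further: score merges 667 nm emission intensity and signal-to-noise per printed compound spot.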 As to conditions: BSA-A647 binding, fluorescence 635 nm, higher = more signal.
Albumin (Bos taurus), sequence (P02769 whole entry, looked up): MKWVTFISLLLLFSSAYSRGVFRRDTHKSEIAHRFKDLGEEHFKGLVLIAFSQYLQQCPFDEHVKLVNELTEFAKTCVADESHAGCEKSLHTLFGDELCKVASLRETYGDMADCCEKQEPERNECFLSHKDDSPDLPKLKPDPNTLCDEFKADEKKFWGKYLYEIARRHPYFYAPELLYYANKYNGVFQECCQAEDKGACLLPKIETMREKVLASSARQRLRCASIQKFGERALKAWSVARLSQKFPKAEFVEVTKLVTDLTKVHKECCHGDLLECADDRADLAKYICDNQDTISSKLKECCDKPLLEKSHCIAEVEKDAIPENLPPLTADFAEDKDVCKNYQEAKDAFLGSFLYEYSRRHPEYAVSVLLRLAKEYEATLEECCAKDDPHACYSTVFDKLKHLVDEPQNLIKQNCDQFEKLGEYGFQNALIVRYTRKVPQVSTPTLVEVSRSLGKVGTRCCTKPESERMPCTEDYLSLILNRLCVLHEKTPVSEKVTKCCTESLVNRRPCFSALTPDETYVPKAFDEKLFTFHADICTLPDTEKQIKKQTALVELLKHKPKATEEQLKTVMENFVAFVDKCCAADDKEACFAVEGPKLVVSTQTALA
Assay [11] in a line: probe aXIP binding to arrayed compounds – biochemical, NeuroSMM set, 635/667 nm fluorescence, primary screen (AID 1119).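 Further: probe is the protein aXip251-270 applied at 1 µg/mL to compound-printed slides; binding of probe to printed compounds measured as 667 nm fluorescence plus signal to noise.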 As to conditions: small-molecule microarray, higher = more signal, called active from +8 up or from −8 down.
A short description of assay [12]: probe aNOTCH3 binding on compound microarray – biochemical, small-molecule microarray, 635/667 nm fluorescence, primary screen (AID 1120).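 Further: probe is a biotin-tagged antibody raised against NOTCH3 rather than NOTCH3 protein; score merges spot fluorescence near 667 nm with spot signal to noise.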 Particulars: higher = more signal.
Assay [13] in a line: probe aNOTCH2 binding on compound microarray – biochemical, small-molecule microarray, 635/667 nm fluorescence, primary screen (AID 1121).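 Further: score merges feature fluorescence read at 667 nm with its signal to noise.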 As to conditions: higher = more signal.
Assay [14] deals with Carbonic anhydrase 2 (Homo sapiens) (UniProt P00918). As to the kind of experiment: compounds binding carbonic anhydrase 2 – biochemical, small-molecule microarray, Alexa647-labelled CAII, profiling panel (AID 1122). As to conditions: CAII-A647 binding fluorescence, higher = more signal.
Assay [15] is described as follows: COS7 lysate on small-molecule microarray, probe aHis, 635 nm (AID 1123).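 Further: z-score combines 667nm fluorescence intensity with signal-to-noise per printed compound spot.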 As to conditions: COS7 cell lysate, fluorescence, higher = more signal.
A short description of assay [16]: probe aLAP1 signal on lysate-treated microarray – cell lysate, small-molecule microarray, COS7 lysate, primary screen (AID 1124).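 Further: lysate comes from COS7 cells expressing LAP1 and is applied at 0.3 µg/mL; score merges spot fluorescence near 667 nm with signal-to-noise over triplicate slides.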 As to conditions: probe aLAP1, fluorescence, higher = more signal.
In the next assay the test system is Sam68 (KHDRBS1). Kind of assay: compounds binding KHDRBS1 protein – biochemical, small-molecule microarray, 635 nm fluorescence, primary screen (AID 1125).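 Further: score merges 667 nm channel intensity with signal to noise over triplicate slides.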 As to conditions: higher = more signal.
Assay [17] relates to Chordin-like protein 2 (CHRDL2). Kind of assay: compounds binding chordin-like 2 – biochemical, small-molecule microarray, 635 nm fluorescence, primary screen (AID 1126).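 Further: printed compound slides probed with Chrdl2 protein at 4 µg/mL for 1 h at 4 C; score merges 667 nm emission intensity with signal to noise over three replicate slides.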 As to conditions: fluorescence 635 nm, higher = more signal.
Assay [18] addresses Concanavalin-A (Canavalia ensiformis) (UniProt P02866). As to the kind of experiment: compounds binding concanavalin A lectin – biochemical, small-molecule microarray, Alexa647 label, 635 nm, artefact control for SMM control protein annotation, primary screen (AID 1127).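 Further: z combines 667 nm emission intensity with signal-to-noise across three replicate slides.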 Particulars: ConA-A647 binding fluorescence, higher = more signal.

SMILES strings stand for the structures. “And” between values parts separate entries of the source, which are not always exact repeats. Equal values may be shown once. The source made the active and inactive calls.

Concanavalin-A (Canavalia ensiformis), sequence (P02866 whole entry, looked up): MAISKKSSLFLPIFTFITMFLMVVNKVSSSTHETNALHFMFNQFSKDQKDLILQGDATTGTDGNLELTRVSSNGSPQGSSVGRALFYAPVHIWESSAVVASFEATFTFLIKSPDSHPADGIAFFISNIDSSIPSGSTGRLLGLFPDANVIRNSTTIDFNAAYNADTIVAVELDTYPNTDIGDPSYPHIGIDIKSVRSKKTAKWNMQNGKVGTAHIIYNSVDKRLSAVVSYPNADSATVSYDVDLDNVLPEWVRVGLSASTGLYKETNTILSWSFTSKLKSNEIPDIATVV

Consider `C=C[C@@H](OC)[C@H](O)c1ccc(OCCO)cc1`, for which the composite z-score is -0.796 and -1.11 in [1]; -1.42 and -0.132 in assay [3]; -1.29 and -0.831 in assay [4]; -0.778 and -0.247 in assay [5]; -0.298 and -0.242 in assay [6]; -0.221 and -0.138 in assay [7]. Further, the composite z-score in assay [8] was -0.501 and -0.393; in assay [9], 0.91 and -0.0877; in assay [10], -0.7 and -0.37; in the assay with Albumin (Bos taurus), -0.128 and 0.397; in [12] it was -0.323 and -0.465; in assay [13] it was -0.227 and -0.142. In addition, the composite z-score is 0.831 and 0.847 in assay [14]; -0.236 and -0.474 in assay [15]; 1.48 and -0.402 in [16]; -0.352 and -1.38 in the assay with Sam68 (KHDRBS1); -0.866 and -1.44 in [17]; -1.26 and -1.04 in assay [18]. For the same compound, the z-score in assay [2] is 0.241 and -0.0944. In addition, the composite Z-score in [11] was -0.158 (inactive) and -0.292 (inactive).

Turning to `C=CCN(C(=O)C1N(CCOCCO)C(=O)C2C(C(=O)O)C3C=CC21O3)c1ccc(OC)cc1` (stereo not given), the composite z-score in assay [1] was -0.754 and -1.72; in assay [3], -2.03 and -2.77; in assay [4], -0.315 and -1.35; in assay [5], 0.538 and -0.237; in [6], -0.2 and -0.214; in assay [7], -0.221 and -0.195. The composite z-score in [8] is 0.406 and 0.669; in [9], 1.38 and -0.149; in [10] it was -1.18 and -2.65; in the assay with Albumin (Bos taurus) it was -0.0638 and -1.17; in [12] it was -0.421 and -0.459; in [13], -0.211 and -0.143. The composite z-score is 0.797 and 0.959 in assay [14]; -0.39 and 0.89 in [15]; 1.39 and 0.112 in assay [16]; -1.5 and -2.25 with Sam68 (KHDRBS1); -2.17 and -3.32 in assay [17]; -2.82 and -1.96 in assay [18]. Also, the z-score in assay [2] was 0.51 and -0.102. For the same compound, the composite Z-score in assay [11] was -0.598 (inactive) and -0.613 (inactive).

Turning to `C=CCN(C(=O)C(c1cccs1)N(C(=O)/C=C\C(=O)O)c1ccc(CCO)cc1)C(C)(C)C` (stereo not given), the composite z-score in assay [1] is -1.51 and -0.35; in assay [3], -3.2 and -3.93; in assay [4] it was 0.295 and 0.0738; in assay [5], 1.1 and 0.871; in assay [6], -0.148 and -0.27; in assay [7] it was -0.0035 and 0.568. Moreover, the composite z-score was 1.1 and -0.0102 in [8]; 3.3 and 2.33 in assay [9]; -0.263 and -1.06 in [10]; 0.779 and 0.432 with Albumin (Bos taurus); -0.312 and -0.448 in [12]; -0.0708 and -0.0924 in assay [13]. In addition, the composite z-score in assay [14] is 0.663 and 0.867; in assay [15], 2.45 and 2.51; in [16], 0.904 and 1.16; with Sam68 (KHDRBS1), -0.847 and -1.43; in [17], -1.74 and -2.91; in [18] it was -0.941 and -0.744. The z-score in assay [2] is -0.18 and 0.135. Also, the composite Z-score in [11] was -0.374 (inactive) and -0.419 (inactive).

For `COC(=O)C1=C(C)N(Cc2ccccc2)C2=C3C(=O)CCC[C@@H]3[C@@](O)(C(=O)OC)C(=O)N2[C@@H]1c1ccccc1`, the composite z-score in [1] was -0.0225 and -0.0706; in assay [3] it was 0.278 and 0.372; in assay [4] it was -0.255 and -0.674; in assay [5] it was -0.361 and -0.0671; in [6], -0.144 and -0.0185; in [7], -0.182 and 0.187. Moreover, the composite z-score in assay [8] is -0.424 and 0.0775; in assay [9] it was 0.617 and 0.179; in [10], 0.187 and -0.503; with Albumin (Bos taurus) it was 0.0476 and 0.354; in [12], -0.0077 and 0.178; in assay [13], -0.125 and -0.114. The composite z-score in assay [14] is 0.362 and 0.0465; in assay [15], 0.0949 and 0.111; in assay [16], -0.0012 and 0.0654; in the assay on Sam68 (KHDRBS1), 0.368 and -0.0561; in assay [17] it was 0.674 and 0.24; in assay [18], 0.596 and -0.917. Moreover, the z-score in [2] is -0.571 and -2.09. Besides, the composite Z-score in assay [11] was -0.0521 (inactive) and -0.191 (inactive).

For the compound `CC(C)=NOC[C@@H](O)COCc1ccco1`, the composite z-score in assay [1] was -1.92; in assay [3] it was -0.168; in [4], -0.614; in assay [5], -0.142; in assay [6] it was -0.172; in [7], -0.138. Besides, the composite z-score in assay [8] is -0.342; in assay [9], -0.2; in [10], -1.1; in the assay with Albumin (Bos taurus) it was -0.206; in [12] it was -0.0328; in assay [13] it was -0.132. Also, the composite z-score in assay [14] is -0.637; in [15], -0.115; in assay [16], -0.353; in the assay on Sam68 (KHDRBS1), -2.3; in assay [17], 0.397; in [18], -0.703. The z-score in assay [2] was 0.797. For the same compound, in assay [11], the composite Z-score is 1.56 (inactive).
